# GLP-1R agonist = agonists of human GLP-1 receptor; Potency, µM (titrated, usually from 45.6 µM), for inactives: at the highest dose activation, actives largely listed as activators; HEK293 GLP-1R CRE-luciferase, luminescence, 4-6 h; cells express a hypersensitive GLP-1R form; actives 0.007% (n = 380,000); also: % of control where 0% means no effect
# PTHR1 ag = agonists of human PTHR1 parathyroid hormone receptor; Q03431; HEK293 GP2 PTHR1 cells, GloSensor cAMP luminescence, 1 h; Potency, µM (highest dose often 115 µM), inactives show at the highest dose activation, hits mostly activators; actives 0.075% (n = 410,000); AID 743266; also: nearly all actives have a fitted effect of over 55% in size
# Target sequence (Q03431 whole entry, looked up): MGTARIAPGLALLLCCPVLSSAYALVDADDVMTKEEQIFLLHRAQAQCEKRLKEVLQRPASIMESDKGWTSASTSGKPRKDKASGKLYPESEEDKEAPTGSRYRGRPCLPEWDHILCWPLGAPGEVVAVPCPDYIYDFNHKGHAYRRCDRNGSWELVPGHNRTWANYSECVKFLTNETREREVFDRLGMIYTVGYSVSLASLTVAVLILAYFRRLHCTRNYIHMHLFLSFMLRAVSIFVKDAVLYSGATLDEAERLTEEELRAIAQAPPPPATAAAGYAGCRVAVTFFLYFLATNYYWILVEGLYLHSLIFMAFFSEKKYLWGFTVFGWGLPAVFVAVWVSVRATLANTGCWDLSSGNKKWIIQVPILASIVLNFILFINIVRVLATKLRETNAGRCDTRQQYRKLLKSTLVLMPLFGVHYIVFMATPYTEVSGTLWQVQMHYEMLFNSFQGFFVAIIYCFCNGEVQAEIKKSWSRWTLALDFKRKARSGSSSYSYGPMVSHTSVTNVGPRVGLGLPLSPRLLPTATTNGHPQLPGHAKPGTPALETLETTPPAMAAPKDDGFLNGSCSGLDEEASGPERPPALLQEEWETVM
#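 HEK-293-derived GP2 cells expressing PTHR1 and a GloSensor cAMP reporter, 3,000/well, plated overnight, given luciferin plus IBMX (each 0.5 mM as added) for 1 h at 37 °C, then compound for 1 h at 37 °C. Luminescence was read after 15 min at room temperature.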
# GLP1R inv ag = acts as inverse agonist at human GLP-1 receptor | P43220 | actives 1.6% (n = 410,000) | HEK293 GLP-1R CRE-luciferase, luminescence, 24 h; GLP-1R form is constitutively active | AID 624417 | Potency, µM (doses to about 38.3 µM), inactives show at the top dose activity change, negative = inhibition, hits mostly inhibitors; also: % is scaled to controls: 0 for no effect and ±100 for the full control effect; nearly all actives have a fitted effect of over 55% in size
#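 qHTS in 1536-well format: reporter HEK293 cells expressing constitutive GLP-1R activity in DMEM + 10% Nu serum, 24 hr with compounds at 37 deg C, luminescence read after 12 min with detection reagent.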
# GLP1R cytotox = cytotoxicity counter-screen for GLP-1 receptor inverse agonists. HEK293 cAMP-luciferase reporter cells, luminescence, 24 h. Potency, µM (top dose mostly 38.3 µM), without a hit: at the top dose activity change, negative = inhibition, actives largely listed as inhibitors. actives 0.13% (n = 410,000). AID 624418;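 also: loss of luciferase light is scored as toxicity; % is scaled to controls: 0 for no effect and ±100 for the full control effect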
#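 Step one: seed cells (200 cells/uL, DMEM with 10% Nu serum, 1% pen-strep). Step two: 12-hour incubation at 37 deg C. Step three: pin 23 nL compound, incubate 24 hr. Step four: add luciferase reagent, read luminescence 12 min later.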
# Numbers without * were called inactive; i = inactive; ? = inconclusive; . = not tested or not shown; [ ] = another dose, or the depositor's remark. An excerpt weighted towards active compounds, which were near 1.7% of everything screened. Calls follow the shape of the dose curve; as a rule, active = well fitted curve in the direction sought with a large enough effect; inconclusive = small, poorly fitted or top-dose-only effect, or another doubt; inactive = no such curve, though single readings can be large; an effect the other way counts as inactive or inconclusive. Potency is read from the fitted curve at half-maximal effect.
SMILES,GLP-1R agonist,PTHR1 ag,GLP1R inv ag,GLP1R cytotox
CCC(C)N(CCNC(=O)c1ccc2c(c1)NC(=O)c1ccccc1S2)C1CCCCC1 (stereo unspecified),6%,?,3.5µM*,?
CC(=O)Nc1ccc(C(=O)OCC(=O)NCc2ccccc2)cc1,2%,-57%,-18%,-18%
C=CC[C@]12CC=CC(=O)[C@@]1(O)O[C@H](c1ccc(OC)c(OC)c1)[C@H]2C,0%,-84%,11µM*,-25%
Cc1ccccc1CNC(=O)Cn1c(=O)c2cccn2c2cccnc21,.,i,-16%,-1%
CCC(=O)NC(c1ccco1)c1cc(Cl)c2cccnc2c1O (stereo unspecified),4%,i,7.1µM*,?
CN(CC(=O)Nc1cccc(Cl)c1)S(=O)(=O)/C=C/c1ccccc1,15%,i,10µM*,-19%
FC(F)Oc1ccc(NC(=S)NC2CCSc3ccccc32)cc1 (stereo unspecified),-12%,-24%,?,?
COc1ccccc1NS(=O)(=O)c1cc(C(=O)NCC(c2ccco2)N2CCCCC2)ccc1C (stereo unspecified),10%,-60%,10µM*,-12%
CCOC(=O)c1ccc(N2C(=O)c3[nH]nc(-c4ccc(C)cc4)c3C2c2ccc(O)cc2)cc1 (stereo unspecified),0%,-20%,?,?
CC(C)=CCC(C)(C)CNC(=O)NC1CCCCC1,-3%,i,10µM*,-1%
COC(=O)c1cc2oc3ccccc3c2n1Cc1nc(-c2ccc(OC)cc2)oc1C,.,i,-4%,3%
O=C(CC(c1cccs1)N1Cc2ccccc2C1=O)Nc1ccc(F)cc1 (stereo unspecified),8%,-13%,6%,-3%
O=C(Nc1ccc(Nc2ccccc2)cc1)c1cc([N+](=O)[O-])ccc1Cl,-2%,-6%,3.2µM*,-17%
N#CCCN(C(=O)CCl)c1cccc(Cl)c1,-5%,-43%,2.2µM*,-13%
C=CCN(c1ccccc1OC)S(=O)(=O)c1cccc(C(=O)OCC(=O)c2c[nH]c3ccccc23)c1,-13%,-17%,5µM*,?
CCOCCCN1C(=O)c2[nH]nc(-c3ccccc3O)c2C1c1ccc(CC)cc1 (stereo unspecified),.,-42%,?,-24%
O=C(N/N=C/c1cn(-c2ccccc2)nc1-c1cccs1)c1ccc(Cl)cc1,4%,i,6.3µM*,-16%
Cc1ccc(NS(=O)(=O)c2cccc(C(=O)NCC(c3ccc(F)cc3)N3CCOCC3)c2)cc1 (stereo unspecified),5%,-30%,10µM*,-11%
Cc1ccc(Nc2nc(N/N=C\c3ccc4c(c3)OCO4)nc(N3CCOCC3)n2)cc1,9%,-10%,4.5µM*,?
O=C(c1ccccc1)c1sc(N2CCCCCC2)nc1-c1ccccc1,12%,-18%,5µM*,97%
O=C(c1ccc(CSc2nc3ccncc3n2Cc2cccc(F)c2)cc1)N1CCCCC1,.,-32%,?,0%
Cc1cccc2cc(CN(Cc3ccccc3)C(=O)c3cccc(F)c3)c(Cl)nc12,-2%,-5%,11µM*,-6%
O=C(Cc1ccc(Br)cc1)N1CCN(c2ccc(F)cc2)CC1,0%,-6%[57.5 µM],?,-16%
O=C(OCc1cc(=O)n2nc(C3CCCCC3)sc2n1)c1ccc(F)cc1,.,-16%,17%,7%
COc1cccc(C2CC(=O)Nc3c2ccc(C)c3C)c1OC (stereo unspecified),1%,-23%,-10%,-8%
SMILES,GLP-1R agonist,PTHR1 ag,GLP1R inv ag,GLP1R cytotox
CCc1ccc(NC(=O)CC2C(=O)N(c3cccc(C)c3)C(=O)N2Cc2cccs2)cc1 (stereo unspecified),.,-23%,?,-9%
Cc1nn2c(N3CCN(C4CCCC4)CC3)cc(C(C)(C)C)nc2c1-c1ccccc1,-6%,-16%,5%,14%
COc1cc(OC)cc(C(=O)Nc2nc(CC(=O)NCc3ccc(F)cc3)cs2)c1,1%,-19%,7.1µM*,?
Oc1ccc2ccccc2c1-c1sc(Nc2ccccc2)n[n+]1-c1ccc(F)cc1,10%,i,?,-17%
Cc1ccc(CNC(=S)NC2CCC(C(C)(C)C)CC2)cc1 (stereo unspecified),9%,-17%,?,-13%
Cc1ccc(-c2c(C(=O)N/N=C/c3c[nH]c4ccccc34)nnn2-c2nonc2N)cc1,-4%,i,3.2µM*,-5%
O=C(O)CCC(=O)Nc1ccc(-n2ccc(C(F)(F)F)n2)cc1,9%,-3%,5%,-7%
COc1ccccc1CNC(=O)CCCCn1c(=O)c2ccccc2n(Cc2ccccc2F)c1=O,1%,i,4%,-1%
OC(COc1ccc(CNCCc2ccc(C(F)(F)F)cc2)cc1)CN1CCCCC1 (stereo unspecified),-1%,-4%,2.2µM*,?
Cc1ccc(C)c(NC(=O)CSc2ncc3c(n2)-c2cc(Cl)ccc2N(Cc2ccccc2F)S3(=O)=O)c1,.,i,2%,4%
O=C(Nc1ccc2nc(SCC(=O)N3CCCC3)sc2c1)c1cccc(Br)c1,.,-12%,?,-25%
CC12CCC(C(=O)NNc3ccc([N+](=O)[O-])cc3)(CC1=O)C2(C)C (stereo unspecified),-8%,i,8.9µM*,10%
COc1ccc(CNC(=S)Nc2cc(C)ccc2C)cc1,0%,-12%[57.5 µM],?,-22%
COc1ccc(Cn2c(=O)c3oc4ccccc4c3n(Cc3ccc(F)cc3)c2=O)cc1,.,-15%,9%,-4%
CN(CC(=O)Nc1ccc(F)cc1Cl)Cc1cccs1,26%,-22%,?,3%
CCc1cccc(C)c1NS(=O)(=O)c1c(C(=O)N2CCC(C)CC2)c(C)n(C)c1C,.,-11%,?,-16%
CCNCc1cc(OCC)c(OCC(=O)NCCc2ccccc2)cc1Cl,1%,i,?,-36%
CC1CCC(NC(=O)c2ccc3c(c2)OCO3)CC1 (stereo unspecified),0%,-40%,4µM*,-2%
CC(/C=N/NC(=O)c1nnn(-c2nonc2N)c1CN1CCCCC1)=C\c1ccccc1,4%,3%,?,-3%
COc1ccc(CCC(=O)Nc2ccc(Cl)c(S(=O)(=O)N3CCCC3)c2)cc1,-4%,-87%,10µM*,-4%
CC(=O)N1c2ccc(S(=O)(=O)NCCC(=O)Nc3ccc(C)cc3Br)cc2CC1C (stereo unspecified),.,-62%,6%,-6%
O=C(Nc1ccc(Nc2ccccc2)cc1)c1ccc(Cl)cc1Cl,12%,-11%,8.9µM*,-25%
CC(C)CCNC(=O)c1onc(CSc2ccccc2)c1C(=O)NCCC(C)C,7%,-4%,4µM*,-14%
CCCn1c(=O)c2c(nc3n2CCCN3CCc2ccccc2)n(C)c1=O,16%,-39%,?,6%
Cc1ccc(NC(=O)CN2C(=O)COc3ccc(S(=O)(=O)N4CCCCC4)cc32)cc1N(C)C,.,i,?,-3%

# Compound activity deposited in PubChem by National Center for Advancing Translational Sciences (NCATS).
